The structures appear in SMILES notation. The panel holds about 79,000 compounds, 15% with a hit somewhere; the sample as a whole holds those more often. A number with no mark means an inactive call. The source made the active and inactive calls. No stated cut-off is given here; in the data, active means growth inhibition above about 70%; inactive means the rest.

The nature of experiment [1]: NCI Yeast Anticancer Drug Screen. Data for the rad50 strain (AID 155).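 Further: 0% = growth of vehicle-only cultures of the same strain.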 The note with it: S. cerevisiae rad50 strain growth inhibition, stronger effect = higher value. The gist of the method:
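Genetically altered yeast (DNA repair pathway); compound treatment; growth inhibition vs vehicle ctrl.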

Experiment [2] is described as follows: NCI Yeast Anticancer Drug Screen. Data for the mec2-1 strain (AID 157). The note with it: S. cerevisiae mec2-1 strain, stronger effect = higher value. The gist of the method:
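Growth inhibition is read against vehicle-treated controls after compound exposure of the mec2-1 yeast strain, which is defective in DNA damage repair or cell cycle control.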

Experiment [3] is described as follows: NCI Yeast Anticancer Drug Screen. Data for the sgs1 mgt1 strain (AID 161).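 Further: 0% = growth of cultures given vehicle only.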 Particulars: S. cerevisiae sgs1 mgt1 strain, stronger effect = higher value. The gist of the method: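 Compounds are added to genetically altered yeast, and growth is compared with cultures given vehicle alone to give percent inhibition.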
The nature of experiment [4]: NCI Yeast Anticancer Drug Screen. Data for the cln2 rad14 strain (AID 165).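 Further: 0% = growth equal to vehicle treated cultures.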 The note with it: S. cerevisiae cln2 rad14 strain, stronger effect = higher value. Put shortly:
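Growth inhibition, relative to vehicle-treated controls, is the read-out. The test organism is a yeast strain with defined genetic alterations, cln2 rad14.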

Experiment [5] is described as follows: NCI Yeast Anticancer Drug Screen. Data for the bub3 strain (AID 167). The note with it: S. cerevisiae bub3 mutant strain, stronger effect = higher value. Put shortly:
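Yeast carrying a defined mutation is treated with each compound, and growth is compared with that of vehicle-exposed cells to give inhibition.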

Experiment [6] can be described thus: NCI Yeast Anticancer Drug Screen. Data for the mlh1 rad18 strain (AID 175). Particulars: S. cerevisiae mlh1 rad18 strain growth inhibition, stronger effect = higher value. The gist of the method:
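Cells of a genetically altered yeast strain, deficient in DNA damage repair, were treated with compound. Their growth was then compared with that of vehicle-treated cultures to give inhibition.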

Where [7] appears, read: at 5.0 µM (retest, dose inferred, filed as 0.5).
Where [8] appears, read: at 50.0 µM (retest, dose inferred, filed as 5.0).

As to `COC(C)(C)[C@@H]1CCCN1C1=C(C)C(=O)OC1`, the growth inhibition was 97% (active) in experiment [1] (setting [7]); 99% (active) in experiment [1] (setting [8]); 46.6% in experiment [1] (at 50.0 µM); 85% (active) in experiment [2] (setting [7]); 99% (active) in experiment [2] (setting [8]); 69.3% in experiment [2] (at 50.0 µM). The growth inhibition in experiment [3] (setting [7]) is 61%; in experiment [3] (setting [8]) it was 99% (active); in experiment [3] (at 50.0 µM), 78.5% (active); in experiment [4] (setting [7]) it was 43%; in experiment [4] (setting [8]), 99% (active); in experiment [4] (at 50.0 µM), 24.6%. Moreover, the growth inhibition in experiment [5] (setting [7]) is 89% (active); in experiment [5] (setting [8]), 99% (active); in experiment [5] (at 50.0 µM), 46.6%; in experiment [6] (setting [7]) it was 90% (active); in experiment [6] (setting [8]), 99% (active); in experiment [6] (at 50.0 µM) it was 75.8% (active).
For `CCOC(=O)/C(=C\c1cccc(Br)c1)C(C)=O`, the growth inhibition in experiment [1] (setting [7]) is 47%; in experiment [1] (setting [8]), 100% (active); in experiment [1] (at 50.0 µM), 92.8% (active); in experiment [2] (setting [7]), 51%; in experiment [2] (setting [8]) it was 99% (active); in experiment [2] (at 50.0 µM), 94.9% (active). The growth inhibition in experiment [3] (setting [7]) is 47%; in experiment [3] (setting [8]), 99% (active); in experiment [3] (at 50.0 µM), 93.1% (active); in experiment [4] (setting [7]), 45%; in experiment [4] (setting [8]), 99% (active); in experiment [4] (at 50.0 µM), 92.9% (active). The growth inhibition was 87% (active) in experiment [5] (setting [7]); 100% (active) in experiment [5] (setting [8]); 92.7% (active) in experiment [5] (at 50.0 µM); 82% (active) in experiment [6] (setting [7]); 100% (active) in experiment [6] (setting [8]); 92.5% (active) in experiment [6] (at 50.0 µM).
In the case of `O=C(O)Cc1cc(I)c(Oc2ccc(O)c(I)c2)c(I)c1`, the growth inhibition in experiment [1] (setting [7]) is -6%; in experiment [1] (setting [8]), 92% (active); in experiment [1] (at 50.0 µM) it was 89.8% (active); in experiment [2] (setting [7]), 0%; in experiment [2] (setting [8]), 98% (active); in experiment [2] (at 50.0 µM) it was 92.2% (active). The growth inhibition is 7% in experiment [3] (setting [7]); 93% (active) in experiment [3] (setting [8]); 91% (active) in experiment [3] (at 50.0 µM); 29% in experiment [4] (setting [7]); 97% (active) in experiment [4] (setting [8]); 89.3% (active) in experiment [4] (at 50.0 µM). Besides, the growth inhibition is 22% in experiment [5] (setting [7]); 98% (active) in experiment [5] (setting [8]); 91.7% (active) in experiment [5] (at 50.0 µM); 20% in experiment [6] (setting [7]); 97% (active) in experiment [6] (setting [8]); 89.7% (active) in experiment [6] (at 50.0 µM).
In the case of `CN(C)CC/[N+]([O-])=C(/c1ccccc1)C12CC3CC(CC(C3)C1)C2`, the growth inhibition in experiment [1] (setting [7]) is -6%; in experiment [1] (setting [8]), 6%; in experiment [1] (at 50.0 µM), -16.6%; in experiment [2] (setting [7]), -1%; in experiment [2] (setting [8]), -1%; in experiment [2] (at 50.0 µM), 1.8%. Also, the growth inhibition is 14% in experiment [3] (setting [7]); 31% in experiment [3] (setting [8]); 16.9% in experiment [3] (at 50.0 µM); 7% in experiment [4] (setting [7]); -1% in experiment [4] (setting [8]); 17.1% in experiment [4] (at 50.0 µM). Also, the growth inhibition in experiment [5] (setting [7]) is 1%; in experiment [5] (setting [8]), 3%; in experiment [5] (at 50.0 µM) it was -1.9%; in experiment [6] (setting [7]), 9%; in experiment [6] (setting [8]), 25%; in experiment [6] (at 50.0 µM), 70.6% (active).
In the case of `CCCOC(=O)C#CC(=O)OCCC`, the growth inhibition in experiment [1] (setting [7]) was 37%; in experiment [1] (setting [8]), 96% (active); in experiment [1] (at 50.0 µM), 94.6% (active); in experiment [2] (setting [7]), 29%; in experiment [2] (setting [8]), 99% (active); in experiment [2] (at 50.0 µM), 63%. Moreover, the growth inhibition in experiment [3] (setting [7]) is 43%; in experiment [3] (setting [8]), 99% (active); in experiment [3] (at 50.0 µM) it was 48.8%; in experiment [4] (setting [7]), 21%; in experiment [4] (setting [8]), 99% (active); in experiment [4] (at 50.0 µM), 93.6% (active). In addition, the growth inhibition in experiment [5] (setting [7]) was 25%; in experiment [5] (setting [8]) it was 99% (active); in experiment [5] (at 50.0 µM), 7.3%; in experiment [6] (setting [7]), 69%; in experiment [6] (setting [8]) it was 99% (active); in experiment [6] (at 50.0 µM), 74.6% (active).
In the case of `Cc1cccc(CC(C)(C)C)c1NC(=O)C(=O)C(C(=O)c1ccc2ccccc2c1)C1OC(=O)c2ccccc21` (stereo not given), the growth inhibition is 6% in experiment [1] (setting [7]); 78% (active) in experiment [1] (setting [8]); 52.8% in experiment [1] (at 50.0 µM); -1% in experiment [2] (setting [7]); 92% (active) in experiment [2] (setting [8]); 23.6% in experiment [2] (at 50.0 µM). For the same compound, the growth inhibition in experiment [3] (setting [7]) is 9%; in experiment [3] (setting [8]) it was 92% (active); in experiment [3] (at 50.0 µM), 36.3%; in experiment [4] (setting [7]) it was -1%; in experiment [4] (setting [8]), 76% (active); in experiment [4] (at 50.0 µM), 12.8%. Moreover, the growth inhibition in experiment [5] (setting [7]) was 2%; in experiment [5] (setting [8]), 93% (active); in experiment [5] (at 50.0 µM) it was 52.1%; in experiment [6] (setting [7]), -1%; in experiment [6] (setting [8]), 86% (active); in experiment [6] (at 50.0 µM) it was 68.2%.
Take `COc1ccc(SC2=C(N(C)C)C(=O)c3ccccc3C2=O)cc1`: the growth inhibition was 2% in experiment [1] (setting [7]); 85% (active) in experiment [1] (setting [8]); 88.2% (active) in experiment [1] (at 50.0 µM); -19% in experiment [2] (setting [7]); 79% (active) in experiment [2] (setting [8]); 19.8% in experiment [2] (at 50.0 µM). In addition, the growth inhibition in experiment [3] (setting [7]) is 2%; in experiment [3] (setting [8]) it was 92% (active); in experiment [3] (at 50.0 µM), 63.2%; in experiment [4] (setting [7]), 54%; in experiment [4] (setting [8]), 79% (active); in experiment [4] (at 50.0 µM) it was 22.8%. The growth inhibition in experiment [5] (setting [7]) is -10%; in experiment [5] (setting [8]), -46%; in experiment [5] (at 50.0 µM), 60%; in experiment [6] (setting [7]), 11%; in experiment [6] (setting [8]) it was 88% (active); in experiment [6] (at 50.0 µM), 84.5% (active).
Regarding `CC1CCC(=NNC(N)=O)CC1` (stereo not given), the growth inhibition was -1% in experiment [1] (setting [7]); -6% in experiment [1] (setting [8]); 3.9% in experiment [1] (at 50.0 µM); -11% in experiment [2] (setting [7]); -2% in experiment [2] (setting [8]); -10.9% in experiment [2] (at 50.0 µM). The growth inhibition in experiment [3] (setting [7]) was -1%; in experiment [3] (setting [8]), -4%; in experiment [3] (at 50.0 µM), 2.45%; in experiment [4] (setting [7]), -5%; in experiment [4] (setting [8]), -1%; in experiment [4] (at 50.0 µM), 34.9%. For the same compound, the growth inhibition in experiment [5] (setting [7]) is -3%; in experiment [5] (setting [8]), -3%; in experiment [5] (at 50.0 µM), 9.5%; in experiment [6] (setting [7]), -1%; in experiment [6] (setting [8]), -4%; in experiment [6] (at 50.0 µM), -19.2%.
Take `Cc1cc(O)c2c(c1)OC1(C)CCC3C(C)(C)CCCC34COC2C14` (stereo not given): the growth inhibition is 18% in experiment [1] (setting [7]); 97% (active) in experiment [1] (setting [8]); 89.5% (active) in experiment [1] (at 50.0 µM); 16% in experiment [2] (setting [7]); 98% (active) in experiment [2] (setting [8]); 87.5% (active) in experiment [2] (at 50.0 µM). For the same compound, the growth inhibition in experiment [3] (setting [7]) is 17%; in experiment [3] (setting [8]) it was 98% (active); in experiment [3] (at 50.0 µM), 90.6% (active); in experiment [4] (setting [7]), 27%; in experiment [4] (setting [8]) it was 98% (active); in experiment [4] (at 50.0 µM) it was 88.5% (active). The growth inhibition is 6% in experiment [5] (setting [7]); 98% (active) in experiment [5] (setting [8]); 85.5% (active) in experiment [5] (at 50.0 µM); 33% in experiment [6] (setting [7]); 97% (active) in experiment [6] (setting [8]); 88.6% (active) in experiment [6] (at 50.0 µM).
With `CCCCN(CCCC)CC(O)Cc1cc2ccccc2c2ccccc12` (stereo not given), the growth inhibition in experiment [1] (setting [7]) is 0%; in experiment [1] (setting [8]), 65%; in experiment [1] (at 50.0 µM) it was 90.7% (active); in experiment [2] (setting [7]), 1%; in experiment [2] (setting [8]), 44%; in experiment [2] (at 50.0 µM), 48.6%. The growth inhibition in experiment [3] (setting [7]) is -4%; in experiment [3] (setting [8]) it was 92% (active); in experiment [3] (at 50.0 µM), 99.1% (active); in experiment [4] (setting [7]), -7%; in experiment [4] (setting [8]), 42%; in experiment [4] (at 50.0 µM), 62.6%. Further, the growth inhibition in experiment [5] (setting [7]) is 0%; in experiment [5] (setting [8]), 47%; in experiment [5] (at 50.0 µM) it was 94.4% (active); in experiment [6] (setting [7]), 18%; in experiment [6] (setting [8]), 91% (active); in experiment [6] (at 50.0 µM), 98.4% (active).

Source of the values: PubChem BioAssay (NCI).
